High-throughput results: PubChem, National Center for Advancing Translational Sciences (NCATS)
AMA1 RON2 block = qHTS for Inhibitors of AMA1-RON; Towards Development of Antimalarial Drug Lead: Primary Screen | AlphaScreen AMA1-biotinylated RON2 peptide binding | 360,000 tested, 0.2% active | Potency, µM (top dose mostly 58.2 µM), for the others: at the top dose activity change, negative = inhibition, hits mostly inhibitors | Plasmodium falciparum AMA1 (3D7) - RON2 peptide interaction;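 also: potency is read from the fitted curve at half-maximal effect; 0% = vehicle wells and -100% = peptide control; nearly all actives have a fitted effect of over 45% in size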
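AMA1 (3D7) with his tag at 25 nM final met compounds first, then biotinylated RON2 peptide at 25 nM; detection used donor plus acceptor beads, 10 µg/mL apiece, read by AlphaScreen after 30 min at room temperature.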
Vaccinia Venus = qHTS for Stage-Specific Inhibitors of Vaccinia Orthopoxvirus: Venus Reporter Primary qHTS. Vaccinia virus Venus reporter expression, fluorescence. AID 720580, 2013. 330,000 tested, 0.46% active. Potency, µM (highest dose often 36.5 µM), without a hit: top-dose activity change, negative = inhibition, actives largely listed as inhibitors; calls by dose curve; tested in A549 cells; also: potency is read from the fitted curve at half-maximal effect; % is scaled to controls: 0 for no effect and ±100 for the full control effect; nearly all actives have a fitted effect of over 30% in size
VACV mCherry inh = qHTS for Stage-Specific Inhibitors of Vaccinia Orthopoxvirus: mCherry Reporter Primary qHTS; Vaccinia virus mCherry reporter infection, fluorescence; Potency, µM (doses to about 36.5 µM), inactives show at the highest dose activity change, negative = inhibition, actives largely listed as inhibitors; 310,000 tested, 0.63% active; AID 720579, 2013; calls by dose curve; tested in A549 cells; also: potency is read from the fitted curve at half-maximal effect; % is scaled to controls: 0 for no effect and ±100 for the full control effect; nearly all actives have a fitted effect of over 35% in size
AmpC detergent = qHTS Inhibitors of AmpC Beta-Lactamase (assay with detergent); P00811; AmpC hydrolysis of nitrocefin, absorbance 480 nm, 0.01% Triton; Potency, µM (doses to about 114 µM), inactives show at the top dose activity change, negative = inhibition, hits mostly inhibitors; 370,000 tested, 0.041% active; AID 485294, 2010;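 also: potency is read from the fitted curve at half-maximal effect; 0% = no-compound wells and -100% = no-enzyme wells; nearly all actives have a fitted effect of over 25% in size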
Target sequence (P00811 whole entry, looked up): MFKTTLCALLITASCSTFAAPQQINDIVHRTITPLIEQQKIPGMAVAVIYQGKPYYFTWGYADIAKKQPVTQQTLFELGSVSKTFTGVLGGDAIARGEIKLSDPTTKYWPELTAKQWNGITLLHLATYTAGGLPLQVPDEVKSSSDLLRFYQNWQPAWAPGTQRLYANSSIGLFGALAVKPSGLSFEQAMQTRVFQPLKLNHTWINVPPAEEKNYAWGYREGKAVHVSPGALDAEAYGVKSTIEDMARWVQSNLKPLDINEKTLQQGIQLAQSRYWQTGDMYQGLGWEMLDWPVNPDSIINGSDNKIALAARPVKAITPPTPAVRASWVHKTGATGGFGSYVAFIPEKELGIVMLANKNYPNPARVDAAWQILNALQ
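AmpC (5.3 nM in the dispensed reagent) in 20 mM phosphate pH 7.0 with 0.01% (detergent screen) or 0.0001% Triton X-100 was preincubated with compounds for 15 min at room temperature. Nitrocefin was then added from an 800 uM solution, and hydrolysis was followed at 480 nm.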
SARS PLpro yeast-1 = qHTS of Yeast-based Assay for SARS-CoV PLP; S. cerevisiae expressing SARS-CoV PLpro, growth rescue; Potency, µM (top dose mostly 32.9 µM), inactives show at the highest dose activity, positive = growth rescue, actives largely listed as activators; 330,000 tested, 0.19% active; calls by dose curve; also: potency is read from the fitted curve at half-maximal effect; 0% is about no effect; nearly all actives have a fitted effect of over 55% in size
AmpC inh no detg = qHTS Inhibitors of AmpC Beta-Lactamase (assay without detergent); 330,000 tested, 0.52% active; Potency, µM (highest dose often 57.1 µM), without a hit: top-dose activity change, negative = inhibition, most hits filed as inhibitors; AmpC nitrocefin hydrolysis, absorbance 480 nm, 0.0001% Triton; P00811;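 also: potency is read from the fitted curve at half-maximal effect; plate controls were no compound for no effect and no enzyme for full effect; nearly all actives have a fitted effect of over 20% in size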
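AmpC (5.3 nM in the dispensed reagent) in 20 mM phosphate pH 7.0 with 0.01% (detergent screen) or 0.0001% Triton X-100 was preincubated with compounds for 15 min at room temperature. Nitrocefin was then added from an 800 uM solution, and hydrolysis was followed at 480 nm.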
SARS PLpro yeast-2 = qHTS of Yeast-based Assay for SARS-CoV PLP: Hit Validation; shares compounds with SARS PLpro yeast-1; yeast expressing SARS-CoV PLpro, growth phenotype rescue; calls only; 1,000 tested, 19% active; call rule not given here
An asterisk follows results filed as active; i = inactive; ? = inconclusive; . = no result given; + = active, no number; [ ] = another dose, or the depositor's remark. Rows were chosen to be rich in hits. Some 1.3% of all compounds tested hit in one or more screens of this group. Unless noted, calls follow the shape of the dose curve; as a rule, active = well fitted curve in the direction sought with a large enough effect; inconclusive = small, poorly fitted or top-dose-only effect, or another doubt; inactive = no such curve, though single readings can be large; an effect the other way counts as inactive or inconclusive.

SMILES | AMA1 RON2 block | Vaccinia Venus | VACV mCherry inh | AmpC detergent | SARS PLpro yeast-1 | AmpC inh no detg | SARS PLpro yeast-2
CCN(CC)S(=O)(=O)c1cccc(NC(=O)/C=C/c2cccc([N+](=O)[O-])c2)c1 | -11%[11.6 µM] | ? | ? | -2% | 20µM* | -28% | ?
Cc1ccc(S(=O)(=O)N2CC(O)CC2C(=O)OCc2nc3sc(C)c(C)c3c(=O)[nH]2)cc1 (stereo not given) | 18% | 1% | -3% | -5% | ? | 10% | i
COc1cc(=O)n2c(c1C(=O)N(C)Cc1ccsc1)CCN(Cc1c(C)nn(C)c1Cl)CC2 | . | -2% | -9% | . | . | . | .
COc1ccc(Cn2c(O)c(/C=N/NC(=O)c3ccccc3)c(=O)[nH]c2=O)cc1 | 47% | . | . | ? | 10µM* | -25% | i
CC(CNC(=O)Cn1cnc2c(NCc3ccccc3)ncnc21)c1ccccc1 (stereo not given) | -4% | -11% | i | . | 14µM* | -16% | +
COC(=O)c1ccc2c(=O)n(NC(=O)C(c3ccccc3)c3ccccc3)c(=S)[nH]c2c1 | 29% | . | . | ? | ? | -49% | i
CCSc1nnc(C(C)NC(=O)c2ccc(OC)cc2)n1C (stereo not given) | . | -5% | -5% | . | . | . | .
COc1cccc(Oc2cc(NN3CCCCC3)c([N+](=O)[O-])cc2[N+](=O)[O-])c1OC | ? | ? | ? | ? | 6% | -56% | .
C=CC[C@H](CC(=O)N(CCO)Cc1ccccc1)C(=O)N[C@@H](COC(=O)[C@H](CC=C)CC(=O)OC(C)(C)C)Cc1c[nH]c2ccccc12 | -18% | ? | ? | . | 2% | 220% | .
CC(C)C(=O)NCC1CCC2(CCN(Cc3ccc(-c4ccccc4Cl)o3)CC2)O1 (stereo not given) | . | -23% | -24% | . | . | . | .
CCCN1CCN(c2cc3c(cc2F)c(=O)c(S(=O)(=O)c2ccc(CC)cc2)cn3CC)CC1 | . | -27% | -23% | 14% | . | . | .
COc1nc(Nc2ccc(C(C)C)cc2)nc(OC)n1 | -10% | -4% | i | ? | ? | -1% | i
Cc1ccc(/C=C/C(=O)c2c(C)cc(C)[nH]c2=O)cc1 | 4% | . | . | -2% | -12% | -27% | .
CS(=O)(=O)N1CCN(c2ccc(NC(=O)c3ccc(-c4ccc(Cl)cc4)o3)cc2)CC1 | -2% | . | . | ? | ? | -31% | .
Cc1c(C(=O)NCC(C)(C)N2CCOCC2)cnn1-c1nccc(-c2cccs2)n1 | . | -9% | -12% | . | . | . | .
Cc1ccc(Nc2nc(NCCCN3CCOCC3)nc(N)c2[N+](=O)[O-])cc1 | -5% | . | . | -19% | ? | -17% | i
O=C(CSc1nc2ccccc2o1)NC1CCCC1 | 32% | 0% | -7% | ? | -6% | -17% | .
O=C(/C=C1\NC2(CCCC2)Cc2ccccc21)C(=O)N/N=C/c1ccccc1O | 42% | ? | 13µM* | ? | 7.9µM* | -29% | +
CCOCCCn1c(N)c(C(=O)Nc2sc3c(c2C(=O)OC)CCCC3)c2nc3ccccc3nc21 | -2% | -13% | ? | 5% | ? | 12% | ?
COc1ccc(N2C(=O)[C@@H]3C[C@H]2CN3Cc2ccc3nccnc3c2)cc1Cl | . | -10% | -17% | . | . | . | .
CCCN1CCN(C(=O)c2noc3c2COc2ccc(C)cc2-3)CC1 | -2% | -3% | 14% | -15% | ? | 103% | i
O=C(CCN1C(=O)[C@@H]2Cc3ccccc3CN2C1=O)N[C@@H](Cc1ccccc1)C(=O)O | 0% | 2% | 8% | ? | 6.3µM* | -45% | i
FC(F)(F)c1cccc(N2CCN(C(=S)NC3CCCCC3)CC2)c1 | -5% | ? | ? | -11% | 1% | -40% | .
COc1ccc(Cc2nnc(N/N=C/c3ccc(O)cc3O)[nH]c2=O)cc1OC | -29% | -14% | ? | 5% | 6.3µM* | -13% | i
